# Shiga toxin inh: blocks Shiga toxin action in Vero cells | 290,000 tested, 9.2% active | Vero cells, Shiga toxin protein synthesis inhibition reporter | inhibition, % at 38.7 µM; in the data active means inhibition mostly above about 28%, no sharp cut-off; inactive means mostly below about 43%
# AmpC detergent: inhibitors of E. coli AmpC beta-lactamase with detergent | P00811 | AmpC hydrolysis of nitrocefin, absorbance 480 nm, 0.01% Triton | Potency, µM (highest dose often 114 µM), usual class: inhibitors | 370,000 tested, 0.041% active; further: nearly all actives have a fitted effect of over 25% in size
# Target sequence (P00811 whole entry, looked up): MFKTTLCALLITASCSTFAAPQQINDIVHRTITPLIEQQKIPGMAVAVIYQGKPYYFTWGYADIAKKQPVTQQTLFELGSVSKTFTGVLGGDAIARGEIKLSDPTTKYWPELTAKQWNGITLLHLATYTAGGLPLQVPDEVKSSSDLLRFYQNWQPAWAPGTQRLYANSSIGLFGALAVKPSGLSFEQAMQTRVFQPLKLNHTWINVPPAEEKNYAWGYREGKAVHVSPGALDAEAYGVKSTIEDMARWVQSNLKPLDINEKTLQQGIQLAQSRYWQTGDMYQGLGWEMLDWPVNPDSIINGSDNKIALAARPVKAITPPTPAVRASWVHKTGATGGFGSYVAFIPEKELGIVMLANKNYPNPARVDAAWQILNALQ
#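 20 mM phosphate pH 7.0 + 0.01% (detergent screen) or 0.0001% Triton X-100; 5.3 nM AmpC reagent; cpd preinc 15 min RT; nitrocefin (800 uM stock) to start; A480 q20 s × 4 min; Activity was normalised to no-enzyme and no-compound control wells.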
# AmpC inh no detg: AmpC beta-lactamase inhibition without detergent | Potency, µM (top dose mostly 57.1 µM), usual class: inhibitors | AID 485341 | AmpC nitrocefin hydrolysis, absorbance 480 nm, 0.0001% Triton | 330,000 tested, 0.52% active; further: nearly all actives have a fitted effect of over 20% in size
#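 AmpC (5.3 nM in the dispensed reagent) in 20 mM phosphate pH 7.0 with 0.01% (detergent screen) or 0.0001% Triton X-100 was preincubated with compounds for 15 min at room temperature. Nitrocefin was then added from an 800 uM solution, and hydrolysis was followed at 480 nm.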
# SARS PLP yeast: inhibitors of SARS-CoV papain-like protease in yeast | 330,000 tested, 0.19% active | S. cerevisiae expressing SARS-CoV PLpro, growth rescue | Potency, µM (highest dose often 32.9 µM), hits mostly activators; calls by dose curve; further: nearly all actives have a fitted effect of over 55% in size
# AMA1-RON2 inh: inhibitors of Plasmodium falciparum AMA1-RON2 interaction; 360,000 tested, 0.2% active; Potency, µM (series often up to 58.2 µM), most hits filed as inhibitors; AlphaScreen AMA1-biotinylated RON2 peptide binding; further: nearly all actives have a fitted effect of over 45% in size
#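 AMA1 (3D7) with his tag at 25 nM final met compounds first, then biotinylated RON2 peptide at 25 nM; detection used donor plus acceptor beads, 10 µg/mL apiece, read by AlphaScreen after 30 min at room temperature.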
# Cycloheximide cs: counter-screen for Shiga toxin inhibitors: cycloheximide protein synthesis inhibition; cell reporter, cycloheximide protein synthesis inhibition counterscreen; max response, %; 300,000 tested, 12% active; in the data active means max response mostly above about 13%, no sharp cut-off; inactive means mostly below about 14%; further: read at 38.3 µM for the half of the compounds with a filed dose
# Numbers stand for hits; - = inactive; ? = inconclusive; . = no result shown; + = active, no number; [ ] = another dose, or the depositor's remark. This excerpt belongs to a sample that is enriched for hits. Unless noted, the call rests on the fitted dose curve; in most records, active means well fitted curve in the direction sought with a large enough effect; inconclusive means small, poorly fitted or top-dose-only effect, or another doubt; inactive means no such curve, though single readings can be large; an effect the other way counts as inactive or inconclusive.
SMILES,Shiga toxin inh,AmpC detergent,AmpC inh no detg,SARS PLP yeast,AMA1-RON2 inh,Cycloheximide cs
O=C(O)c1ccc(C=NN2CCCCCC2)cc1,.,.,.,.,-,.
c1ccc(-c2nc3cc4ccccc4cc3[nH]2)nc1,-,-,-,-,-,-
CCOc1ccc(-c2nc(SCC(=O)Nc3ccc4c(c3)OCO4)c(-c3ccc(F)cc3)[nH]2)cc1,.,-,.,.,.,.
CCN(CC)C(=O)COc1ccc2c3c(c(=O)oc2c1)CCCC3,-,-,-,-,-,-
Cc1c(C(=O)Cc2ccccc2)n(C)c2ccccc12,-,-,-,-,-,25
Cc1nc(NC(=O)CSc2nnc(-c3ccc4c(c3)OCO4)o2)c(Cl)cc1Cl,+,-,-,-,-[11.6 µM],19
O=c1nc2n(c3ccccc13)Cc1ccccc1-2,-,-,-,-,.,-
CC(=O)Nc1ccc(NC(=O)c2ccccc2F)cc1,58,-,-,-,-,20
CC(C)(C)c1csc(NC(=O)CS(=O)(=O)c2ccccc2)n1,126.6,-,-,-,-,38.8
Cc1cccc2c1NC(=O)C21N2CCCC2C(C(=O)c2ccc3ccccc3c2)C12C(=O)Nc1ccccc12 (centres undefined),-,-,-,-,-,16
CCN1CCN(C(=O)c2oc(=O)c3ccccc3c2-c2ccc(C)cc2)CC1,-,?,-,-,-,-
Cc1ccc(C(=O)N/N=C/c2c[nH]c3ccccc23)o1,74,?,-,-,-,23
COc1cc(Cl)cc(/C=C/c2ccc3cccc(O)c3n2)c1OC,-,-,-,-,-,-
O=C(c1cccs1)N(CCN1CCCCC1)CC1CCCN(C2CCCC2)C1 (centres undefined),53,-,-,-,-,36
COc1ccc(/C=C/C(=O)Nc2ccc(C)c(S(=O)(=O)N3CCOCC3)c2)cc1,.,.,-,-,-,.
COc1ccc([C@]23Cc4ccccc4C(O2)c2c(c4ccc(OC)cc4oc2=O)O3)cc1,+,?,-[11.4 µM],?,.,38
CCN(CC(=O)Nc1cccc(OC)c1)C(=O)c1cccc(S(=O)(=O)N2CCc3ccccc32)c1,.,-,-,-,-[11.6 µM],.
CC(=O)c1csc(COc2ccccc2)n1,-,-,-,-,-,17
CC(c1ccccc1)C1OCC(C[N+]2(C)CCCCC2)O1 (centres undefined),-,-,-,-,-,-
C/C(CC(=O)Nc1ccc(Cl)cc1Cl)=N\NC(=O)c1ccco1,116,-,7.9µM,-,-,37
O=C(N/N=C/C(Cl)=C/c1ccccc1)c1ccncc1,-,-,-,-,-,-
Cc1nn(-c2ccc(Cl)cc2)c(=O)c2ccccc12,98.0,-,-,-,-,48.4
Cc1ccc(-n2nnnc2SCC(=O)Nc2ccccc2N2CCCCC2)cc1C,-,-,-,-,-,-
O=C(OCC(=O)c1c[nH]c2ccccc12)c1cc(Br)ccc1O,-,-,2.2µM,-,-,-
Oc1c(Br)cc(Br)cc1CNc1cccc2cccnc12,-,-,-,-,-,-
SMILES,Shiga toxin inh,AmpC detergent,AmpC inh no detg,SARS PLP yeast,AMA1-RON2 inh,Cycloheximide cs
CN(C)c1ccc(/C=N/NC(=O)c2cc(-c3ccc4c(c3)OCO4)n[nH]2)cc1,60,-,-,-,-,31
C=CCNC(=S)Nc1c(C(=O)OC)[nH]c2cc(OC)ccc12,-,-,-,-,-,19
O=C(Nc1ccc(Cl)c(Cl)c1)Nc1ccon1,-,-,?,-,-,18
COc1cc(/C=N/Nc2ccccc2C(F)(F)F)ccc1O,69,-,-,-,-,33
COc1ccc(NS(=O)(=O)c2cccc(C(=O)NNC(=O)c3ccccc3O)c2)cc1,.,?,-,-,-,.
Cc1nn(-c2ccc(C(=O)N3CCN(S(=O)(=O)c4ccccc4C(F)(F)F)CC3)cc2)c(C)c1Cl,.,-,-,-,-,.
Cc1ccc(NC(=O)C2C(=O)N(C)c3ccccc32)cc1 (centres undefined),-,-,-,-,-,18.8
CO/N=C/NC(=O)C1=NOC(CNc2ncc(C(F)(F)F)cc2Cl)C1 (centres undefined),-,-,.,.,-,-
Cn1c(=O)[nH]c(=O)c2c1nc(N(CCO)Cc1ccccc1)n2CCCc1ccccc1,-,-,-,-,-,-
CC1CCCN(c2ncnc3c2cnn3-c2ccccc2)C1 (centres undefined),-,-,-,-,-,19.5
COc1ccc(-c2noc(N3CCC(C(=O)NCCCN4CCCCC4)CC3)n2)cc1,20,?,-,-,-,-
CCCCNC(=O)Nc1ccc(C2SCCS2)cc1,86,-,-,-,-,47
O=C(N/N=C/c1cccs1)C(=O)N1CCCC1,-,-,-,-,-,28
Cc1nc2ccsc2c(=O)n1-c1ccccc1Cl,.,.,.,.,-,.
Fc1ccc(C2=CC(c3cccs3)n3nnnc3N2)cc1 (centres undefined),58.8,-,-,-,-,27.1
CN(C)Cc1nc2ccccc2c(=O)n1Cc1nc(-c2cc3ccccc3o2)cs1,-,?,-,-,-,-
NS(=O)(=O)c1ccc(NC(=O)c2ccccc2Cl)cc1,-,-,-,-,-,-
COc1ccc(/C=C/C(=O)Oc2cccc(/C=N/NC(=O)c3cccc(F)c3)c2)cc1,129,?,-,-,-,95
COc1ccc(NC(=O)Cn2nc(-c3ccncc3)ccc2=O)cc1Cl,.,-,.,.,.,.
CC1CCCCN1C(=O)COC(=O)c1n[nH]c2ccccc12 (centres undefined),-,-,-,-,-,58
O=C(c1cc(-c2ccccn2)nc2ccccc12)N1CCN(c2ncccn2)CC1,-,-,-,-,-,-
O/N=C(/CCc1ccccc1)c1ccc2c(c1)OCCO2,75,-,-,-,-,38
Cc1nc(C)c(Cc2ccccc2Cl)c(=O)[nH]1,-,?,-,-,-,-
CC(=O)N1CCN(c2ccc(NC(=O)c3cc4ccccc4o3)cc2)CC1,-,-,-,-,-,-
O=C(c1ccco1)N1CCN(Cc2csc(-c3ccccc3Cl)n2)CC1,83,-,-,-,-,50
SMILES,Shiga toxin inh,AmpC detergent,AmpC inh no detg,SARS PLP yeast,AMA1-RON2 inh,Cycloheximide cs
CCCCC(=O)Nc1ccc2c(c1)nc1n2CCSC1,65.3,-,-,-,-,27.4
NC(=O)c1cc(-c2csc(NCCc3ccccc3)n2)ccc1O,-,-,?,-,-,-
CCn1ccnc1CN(C)C(=O)CCc1nnc(CCC2CCCCC2)o1,-,-,-,-,-,-
CCOc1cccc(NC(=O)Cc2cccs2)c1,41,?,-,-,-,-
COc1cccc(OC)c1C(=O)Nc1ccc(CN2CCCCC2)cc1,-,-,-,-,-,-
CCCCNC(=O)Nc1ccccc1CC,-,-,-,-,-,-
COc1ccc2[nH]cc(C(=O)C(=O)N3CCCCC3)c2c1,-,-,-,?,-,-
O=C(NNC(=O)c1ccccc1F)c1ccc2nc[nH]c2c1,-,-,-,-,-,22
O=C(CSc1nnc(-c2cccs2)o1)OC1CCCCC1,-,-,-,-,-,-
Cc1c(C(=O)NCCSCc2ccccc2Cl)cccc1[N+](=O)[O-],-,-,0.25µM,-,-,-
O=C(c1ccc2snnc2c1)N1CCCCC1,-,?,-,-,-,-

# Screening data (PubChem)
